Calls of active or inactive are those of the source. Rule as the data show it, unless noted: active = inhibition above about 80%; inactive = the rest.
Key:
[1] = antimalarial activity against Dd2 strain (AID 2302;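 active = growth inhibition above 50% at the single 2 µM test dose, taken to imply half-maximal potency below 2 µM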;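 also: 0% = DMSO untreated growth and 100% = chloroquine plus artemisinin killed control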); conditions: P. falciparum Dd2 in RBCs, LDH growth readout, 72 h; at 2 µM; stronger effect = higher value
[2] = HepG2 cytotoxicity, primary screen, cytotoxicity control for P. falciparum antimalarial project, cell-based, ATP luminescence (AID 2303;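 active = inhibition above 50%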;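 also: 0% = DMSO wells and 100% = digitonin-killed cells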); conditions: HepG2 viability, 24-48 h, at 10 µM, stronger effect = higher value
[3] = biological target: L-lactate dehydrogenase (Plasmodium falciparum (isolate CDC / Honduras)) (UniProt Q27743); experiment: PfLDH activity inhibition – cell lysate, 3D7 strain, counter-screen for P. falciparum growth inhibition project (AID 2304; call rule not given here;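 also: 0% = vehicle and 100% = reference inhibitor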); conditions: P. falciparum 3D7 crude extract, LDH APAD/NBT absorbance; at 2 µM; stronger effect = higher value
[4] = inhibition of 3D7 malaria parasite growth – strain 3D7 (AID 2306; call rule not given here;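 also: 0% = DMSO wells and 100% = chloroquine plus artemisinin control wells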); conditions: P. falciparum 3D7 erythrocytic growth, LDH absorbance, 72 h; at 2 µM; stronger effect = higher value
[5] = circadian clock period modulators, cell-based, LOPAC library, luminescence reporter (AID 2774; call rule not given here;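 also: values are relative to mean of DMSO wells on each plate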); conditions: circadian reporter cells, at 7 µM, actives lie on both sides
[6] = test system: Hepatitis C virus NS3 helicase; experiment: HCV NS3 helicase inhibitors, primary screen, biochemical, fluorescence polarization, LOPAC1280 library (AID 687035; in the data active = inhibition above about 37%); conditions: Purified HCV NS3 helicase, Cy5-dT15 ssDNA binding fluorescence polarization; stronger effect = higher value; concentration not given here
[7] = Cy5 fluorescence quenching or enhancement artefacts, artefact control for HCV NS3 helicase inhibitor project, biochemical, LOPAC1280 (AID 687037; call rule not given here); conditions: Cy5-DNA-NS3h complex fluorescence interference counterscreen
[8] = LFS_MB_P medulloblastoma growth inhibition, cell-based, chromothripsis tumors, cisplatin or BGB combos (AID 1671449); conditions: LFS_MB_P medulloblastoma cells;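 also: cells exposed for 96 hours; 0% = vehicle DMSO and 100% = killing by high DMSO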
[9] = HDN33 neuroblastoma growth inhibition, cell-based, chromothripsis tumors, cisplatin or BGB combos (AID 1671450); conditions: HDN33 neuroblastoma cells, stronger effect = higher value;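 also: cells exposed to compound for four days; 0% = vehicle DMSO and 100% = cell killing by high DMSO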
[10] = ICB984 medulloblastoma cell growth inhibition, synergistic combos for chromothripsis tumors, cisplatin or BGB combos (AID 1671451; call rule not given here;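 also: cells exposed for 96 hours before readout; 0% = vehicle DMSO and 100% = killing by high DMSO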); conditions: ICB984 medulloblastoma cells, drug combinations, stronger effect = higher value
[11] = LFS_MB_1R medulloblastoma cell growth inhibition, synergistic combos for chromothripsis tumors, cisplatin or BGB combos (AID 1671452); conditions: LFS_MB_1R medulloblastoma cells, stronger effect = higher value;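 also: cells exposed for 96 hours before readout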
[12] = HTB85 osteosarcoma cell growth inhibition, synergistic combos for chromothripsis tumors, BGB or cisplatin IC20 combos (AID 1671453); conditions: HTB85 osteosarcoma cells, drug combinations, stronger effect = higher value;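 also: cells exposed for 96 hours before readout; 0% = vehicle DMSO and 100% = high DMSO killing control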
[13] = CRL2098 osteosarcoma cell growth inhibition, synergistic combos for chromothripsis tumors, BGB or cisplatin IC20 combos (AID 1671454); conditions: CRL2098 osteosarcoma cells, drug combinations, stronger effect = higher value;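 also: cells exposed for 96 h before readout; 0% = vehicle DMSO and 100% = killing by high DMSO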
[14] = HD-MB03 medulloblastoma cell growth inhibition, synergistic combos for chromothripsis tumors, BGB or cisplatin IC20 combos (AID 1671455; in the data active = inhibition above about 83%;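 also: 0% = vehicle DMSO and 100% = high DMSO as cytotoxic control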); conditions: HD-MB03 medulloblastoma cells, stronger effect = higher value
[15] = UWB1.289 ovarian carcinoma cell growth inhibition, synergistic combos for chromothripsis tumors, BGB or cisplatin combos (AID 1671456); conditions: UWB1.289 ovarian carcinoma cells, stronger effect = higher value;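 also: cells exposed to compound for four days; 0% = vehicle DMSO and 100% = killing by high DMSO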
[16] = LFS_MB_2R medulloblastoma cell growth inhibition, synergistic combos for chromothripsis tumors, cisplatin combos (AID 1671457); conditions: LFS_MB_2R medulloblastoma cells, stronger effect = higher value;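 also: cells exposed to compound for four days before readout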
[17] = MDA-MB-436 breast carcinoma cell growth inhibition, synergistic combos for chromothripsis tumors, BGB or cisplatin combos (AID 1671458; call rule not given here;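 also: cells exposed for 96 hours; 0% = vehicle DMSO and 100% = killing by high DMSO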); conditions: MDA-MB-436 breast carcinoma growth inhibition, drug combinations, stronger effect = higher value
[18] = UWB1.289_BRCA1 ovarian cancer growth, cell-based, BGB or cisplatin combinations (AID 1671459); conditions: UWB1.289 BRCA1 ovarian carcinoma, drug combinations, stronger effect = higher value
[19] = human astrocyte viability loss, single and combined drugs, cytotoxicity control for chromothriptic childhood tumor combination screen, cell-based, BGB or cisplatin IC20 combos (AID 1671460); conditions: Human astrocytes, drug combinations, stronger effect = higher value;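 also: cells exposed to compounds for 96 hours before viability readout; 0% = vehicle and 100% = killing control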
[20] = growth inhibition of BT084 medulloblastoma cells, cell-based, ICGC_MB145, cisplatin and BGB IC40 combos (AID 1671461); conditions: drug combinations, stronger effect = higher value;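 also: cells exposed to drugs for 96 hours; 0% = vehicle DMSO and 100% = high DMSO full killing control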
[21] = growth inhibition of RCMB18 medulloblastoma cells, cell-based, cisplatin and BGB IC40 combos (AID 1671462); conditions: stronger effect = higher value;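 also: cells exposed to compound for four days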
[22] = growth inhibition of CRL1545 osteosarcoma cells, cell-based, cisplatin and BGB IC20 combos (AID 1671464); conditions: stronger effect = higher value;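 also: cells exposed to compound for 96 hours before readout; 0% = vehicle DMSO and 100% = high DMSO killing control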
[23] = measured here: combination with BGB IC40, at 0.05 µM
[24] = measured here: with BGB IC20 combination, at 0.5 µM
[25] = measured here: with cisplatin IC20 combination, at 0.5 µM
[26] = measured here: combination with cisplatin, at 0.5 µM
[27] = measured here: combination with cisplatin, at 5 µM

Sequence of L-lactate dehydrogenase (Plasmodium falciparum (isolate CDC / Honduras)) (Q27743 whole entry, looked up): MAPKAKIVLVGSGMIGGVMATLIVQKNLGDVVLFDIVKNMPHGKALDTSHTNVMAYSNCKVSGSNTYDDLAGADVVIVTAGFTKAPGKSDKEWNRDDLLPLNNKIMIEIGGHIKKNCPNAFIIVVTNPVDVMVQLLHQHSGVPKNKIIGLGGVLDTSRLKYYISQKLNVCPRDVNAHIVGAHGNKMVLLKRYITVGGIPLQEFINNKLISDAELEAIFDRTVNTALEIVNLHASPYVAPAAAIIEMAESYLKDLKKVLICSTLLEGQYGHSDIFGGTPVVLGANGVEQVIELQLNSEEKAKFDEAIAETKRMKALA

With `Cc1ccc(C[C@H](C)NC[C@H](O)c2cccc(C(F)(F)F)c2)cc1` the growth inhibition [1] was 54% (active), the inhibition [2] was 5% (inactive) and the inhibition [3] was -1% (inactive). The growth inhibition [4] was 100% (active).
With `NC(Cc1ccc(N(CCCl)CCCl)cc1)C(=O)O` (stereo not given) the period change [5] was 0.08 h (inactive), the inhibition [6] was -5% (inactive) and the fluorescence ratio (interference) [7] was 1 (inactive). The inhibition ([8]; at 0.5 µM, stronger effect = higher value) was -11.1% (inactive), the inhibition ([8]; measured here: combination with BGB IC20, at 0.005 µM) was -25.1% and the inhibition ([8]; measured here: combination with BGB IC40, at 0.005 µM) was -17.8%. For the same molecule, the inhibition [8, 23] was -29.1%, the inhibition ([8]; measured here: combination with cisplatin, at 0.5 µM, stronger effect = higher value) was -3.85% and the inhibition ([8]; measured here: combination with cisplatin, at 5 µM, stronger effect = higher value) was 7.41%. For the same molecule, the inhibition ([9]; BGB combo, at 5 µM) was 28.5%, the inhibition ([9]; at 0.5 µM) was -17.3% (inactive) and the inhibition ([9]; cisplatin combo, at 5 µM) was 18.9%. It also gave an inhibition [9, 24] of -14.2%, an inhibition [9, 25] of -16.2% and an inhibition ([9]; single agent, at 5 µM) of 3.9%. It also gave an inhibition ([10]; BGB IC20 combo, at 0.005 µM) of -15.2%, an inhibition ([10]; BGB IC40 combo, at 0.005 µM) of -22.4% and an inhibition ([10]; BGB IC40 combo, at 0.05 µM) of 14.2%. For the same molecule, the inhibition ([10]; at 0.5 µM) was -37% (inactive), the inhibition ([10]; cisplatin combo, at 0.05 µM) was 11.8% and the inhibition ([10]; cisplatin combo, at 0.5 µM) was -52.6%. For the same molecule, the inhibition ([10]; cisplatin combo, at 5 µM) was -29.7%, the inhibition ([10]; measured here: 5 uM single agent, at 5 µM) was -16.8% and the inhibition ([11]; at 0.5 µM) was -27.3% (inactive). It also gave an inhibition [11, 23] of -28.4%, an inhibition [11, 26] of -42.9% and an inhibition [11, 27] of 34.7%. For the same molecule, the inhibition ([12]; at 0.5 µM) was 5.83% (inactive), the inhibition ([12]; measured here: with BGB IC20, at 0.5 µM) was 1.88% and the inhibition ([12]; measured here: with BGB IC20, at 5 µM) was 54.4%. The inhibition ([12]; measured here: with cisplatin IC20, at 0.5 µM) was -13.1%, the inhibition ([12]; measured here: with cisplatin IC20, at 5 µM) was 74.4% and the inhibition ([12]; single agent, at 5 µM) was 59.9%. For the same molecule, the inhibition ([13]; at 0.5 µM) was -91.3% (inactive), the inhibition ([13]; measured here: combination with BGB at IC20, at 0.5 µM) was -104% and the inhibition ([13]; measured here: combination with cisplatin at IC20, at 0.5 µM) was -99.5%. For the same molecule, the inhibition ([14]; at 0.5 µM) was 12.1% (inactive), the inhibition ([14]; measured here: combo with BGB at IC20, at 0.5 µM) was 19.3% and the inhibition ([14]; measured here: combo with cisplatin at IC20, at 0.5 µM) was 20.5%. For the same molecule, the inhibition ([15]; at 0.5 µM) was -2.07% (inactive), the inhibition ([15]; measured here: inhibition with BGB combination, at 0.05 µM) was -36% and the inhibition ([15]; measured here: inhibition with cisplatin combination, at 0.05 µM) was -22.5%. The inhibition ([16]; at 0.5 µM) was -18.9% (inactive), the inhibition [16, 26] was -23.8% and the inhibition [16, 27] was -58.8%. The inhibition ([17]; at 0.5 µM) was 10.4% (inactive), the inhibition ([17]; measured here: BGB combination, at 0.5 µM) was 2.27% and the inhibition ([17]; measured here: BGB combination, at 5 µM) was 8.02%. It also gave an inhibition ([17]; measured here: cisplatin combination, at 0.5 µM) of 6.39%, an inhibition ([17]; measured here: cisplatin combination, at 5 µM) of 33.3% and an inhibition ([18]; BGB combination, concentration series, at 5 µM) of 31.5%. For the same molecule, the inhibition ([18]; at 0.5 µM) was 4.15% (inactive), the inhibition ([18]; cisplatin combination, concentration series, at 5 µM) was 41.4% and the inhibition ([19]; at 0.5 µM) was 16.9% (inactive). For the same molecule, the inhibition ([19]; measured here: combo with BGB IC20, at 0.5 µM) was 22.5%, the inhibition ([19]; measured here: combo with cisplatin IC20, at 0.5 µM) was 4.4% and the inhibition ([20]; at 0.5 µM) was -14.6% (inactive). For the same molecule, the inhibition ([20]; cisplatin combination, at 0.5 µM) was 5.86%, the inhibition ([20]; cisplatin combination, at 5 µM) was 35.1% and the inhibition ([20]; measured here: BGB IC40 combination 0.05 uM, at 0.05 µM) was -5.01%. The inhibition ([20]; single agent, at 5 µM) was -20.7%, the inhibition ([21]; at 0.5 µM) was -26.4% (inactive) and the inhibition ([21]; cisplatin combo, at 5 µM) was 81.5%. The inhibition ([21]; measured here: BGB IC40 combination, at 0.05 µM) was -33.2%, the inhibition [21, 26] was -31.6% and the inhibition ([21]; single agent, at 5 µM) was -6.56%. For the same molecule, the inhibition ([22]; at 0.5 µM) was -21.6% (inactive), the inhibition [22, 24] was -14.9% and the inhibition [22, 25] was -27.8%. For the same molecule, the inhibition ([22]; single agent, at 0.05 µM) was -31.8% and the inhibition ([22]; single agent, at 5 µM) was 43.7%.
